This passage reports NF-kB reporter, IRF reporter and viability score results from the supplement of paper PMC10646978.

What all share (details): modulator concentration 10 µM
In test [1] the test system is RAW-Dual (murine macrophage reporter line). As to the kind of experiment: NF-kB reporter (SEAP) activity fold change vs agonist alone; higher = enhanced NF-kB activity. Put shortly: (§1)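 RAW-Dual murine macrophage reporter cells were seeded at 50 000 per well in 384-well plates and pre-incubated 1 hour at 37 °C with compound pin-transferred to 10 μM final. After 1 hour, a PRR agonist was added and cells incubated overnight. Supernatant NF-κB (SEAP, QUANTI-Blue, 620 nm absorbance) and IRF (Lucia luciferase, QUANTI-Luc, luminescence) signals were divided by the mean agonist-only control on the same plate to give fold change. Two replicate plates were averaged, with errors by propagation.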

The test system is the same in test [2]. The test is described as follows: IRF reporter (Lucia luciferase) activity fold change vs agonist alone; higher = enhanced IRF activity. Put shortly: as §1
The test system is the same in test [3]. The test is described as follows: viability score (confluency relative to resting cells, overnight) (fraction); higher = more viable, active = viable (0.7 or more). Put shortly:
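Two confluency masks, generated with IncuCyte software over all imaged wells, were applied to IncuCyte images of RAW-Dual macrophages. The cells, in 384-well plates, had been exposed overnight to 10 μM final compound. The viability score is confluency as a fraction of resting cells, and a compound met the cutoff only with both masks above 70% of resting cells.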

Setting [4] is: agonist: CpG ODN 1826 0.5 ug/mL.

SMILES strings stand for the structures. ± gives the standard deviation.

As for `c1ccc(OCc2nnc(-c3ccccc3)o2)cc1`, the NF-kB reporter in test [1] (setting [4]) stood at 1.15 ± 0.1; in test [1] (agonist: LPS 0.1 ug/mL), 1.19 ± 0.09; in test [1] (agonist: MPLA […]) it was 1.14 ± 0.037. In addition, the figures for the IRF reporter in test [2] (agonist: 3'3'-cGAMP 10 ug/mL), in test [2] (agonist: LPS 0.1 ug/mL) and in test [2] (agonist: MPLA […]) were 0.87 ± 0.078, 0.937 ± 0.044 and 0.973 ± 0.076, respectively. Besides, the viability score in test [3] is 0.999 (active).
For the compound `COc1ccc(NC(=O)CN(c2ccc(C)c(C)c2)S(C)(=O)=O)cc1`, the NF-kB reporter stood at 0.831 ± 0.068 in test [1] (setting [4]), 1.02 ± 0.061 in test [1] (agonist: LPS 0.1 ug/mL) and 1.07 ± 0.12 in test [1] (agonist: MPLA […]). For the same compound, the IRF reporter in test [2] (agonist: 3'3'-cGAMP 10 ug/mL) came to 0.88 ± 0.046; in test [2] (agonist: LPS 0.1 ug/mL), 1.46 ± 0.084; in test [2] (agonist: MPLA […]) it was 1.53 ± 0.14. In addition, the viability score in test [3] is 0.998 (active).
For `Nc1ccc(S(N)(=O)=O)cc1`, the NF-kB reporter in test [1] (setting [4]) is 1.1 ± 0.094; in test [1] (agonist: LPS 0.1 ug/mL) it was 0.993 ± 0.069; in test [1] (agonist: MPLA […]) it was 1 ± 0.088. Also, the results for the IRF reporter in test [2] (agonist: 3'3'-cGAMP 10 ug/mL), in test [2] (agonist: LPS 0.1 ug/mL) and in test [2] (agonist: MPLA […]) were 1.22 ± 0.27, 0.933 ± 0.038 and 0.904 ± 0.072, respectively. Besides, in test [3], the viability score was 0.994 (active).
Regarding `CCc1cccc(C)c1NC(=O)C(C)(C)CC`, the NF-kB reporter was determined as 0.948 ± 0.18 in test [1] (setting [4]), 0.846 ± 0.12 in test [1] (agonist: LPS 0.1 ug/mL) and 0.911 ± 0.09 in test [1] (agonist: MPLA […]). Further, the figures for the IRF reporter in test [2] (agonist: 3'3'-cGAMP 10 ug/mL), in test [2] (agonist: LPS 0.1 ug/mL) and in test [2] (agonist: MPLA […]) were 1.03 ± 0.041, 0.988 ± 0.097 and 0.975 ± 0.1, respectively. Moreover, in test [3], the viability score was 0.995 (active).
On to `COc1ccc(-c2cc(=O)oc3cc(OCc4cc5c(cc4Cl)OCO5)ccc23)cc1`, for which the NF-kB reporter worked out at 0.738 ± 0.058 in test [1] (setting [4]), 0.829 ± 0.13 in test [1] (agonist: LPS 0.1 ug/mL) and 1.08 ± 0.11 in test [1] (agonist: MPLA […]). For the same compound, the IRF reporter is 0.983 ± 0.053 in test [2] (agonist: 3'3'-cGAMP 10 ug/mL), 1.17 ± 0.068 in test [2] (agonist: LPS 0.1 ug/mL) and 1.16 ± 0.15 in test [2] (agonist: MPLA […]). In addition, the viability score in test [3] is 1.01 (active).
`O=C(CSc1nc(-c2ccccc2)c(-c2ccccc2)o1)N1CCOCC1`: the NF-kB reporter in test [1] (setting [4]) turned out to be 1.03 ± 0.081; in test [1] (agonist: LPS 0.1 ug/mL), 1.02 ± 0.079; in test [1] (agonist: MPLA […]), 0.903 ± 0.054. The values for the IRF reporter in test [2] (agonist: 3'3'-cGAMP 10 ug/mL), in test [2] (agonist: LPS 0.1 ug/mL) and in test [2] (agonist: MPLA […]) were 0.954 ± 0.045, 1.31 ± 0.11 and 1.2 ± 0.12, respectively. In addition, the viability score in test [3] is 0.996 (active).
As to `Brc1ccc2ncnc(N3CCOCC3)c2c1`, the figures for the NF-kB reporter in test [1] (setting [4]), in test [1] (agonist: LPS 0.1 ug/mL) and in test [1] (agonist: MPLA […]) were 1.17 ± 0.097, 1.39 ± 0.098 and 1.13 ± 0.05, respectively. The values for the IRF reporter in test [2] (agonist: 3'3'-cGAMP 10 ug/mL), in test [2] (agonist: LPS 0.1 ug/mL) and in test [2] (agonist: MPLA […]) were 0.357 ± 0.087, 0.515 ± 0.039 and 0.592 ± 0.084, respectively. The viability score in test [3] was 1 (active).
As to `Cc1ccc2[nH]c3nc(C)cc(C)c3c(=O)c2c1`, the NF-kB reporter worked out at 0.967 ± 0.16 in test [1] (setting [4]), 1.08 ± 0.091 in test [1] (agonist: LPS 0.1 ug/mL) and 0.993 ± 0.12 in test [1] (agonist: MPLA […]). Moreover, the IRF reporter in test [2] (agonist: 3'3'-cGAMP 10 ug/mL) was determined as 1.01 ± 0.052; in test [2] (agonist: LPS 0.1 ug/mL), 1.25 ± 0.25; in test [2] (agonist: MPLA […]), 1.31 ± 0.21. In addition, the viability score in test [3] was 0.704 (active).
As to `C=C1CCN([C@H](C)[C@](O)(Cn2cncn2)c2ccc(F)cc2F)CC1`, the NF-kB reporter stood at 1.21 ± 0.12 in test [1] (setting [4]), 0.941 ± 0.11 in test [1] (agonist: LPS 0.1 ug/mL) and 0.986 ± 0.095 in test [1] (agonist: MPLA […]). In addition, the IRF reporter in test [2] (agonist: 3'3'-cGAMP 10 ug/mL) is 1.19 ± 0.054; in test [2] (agonist: LPS 0.1 ug/mL), 1.73 ± 0.16; in test [2] (agonist: MPLA […]), 1.3 ± 0.15. Further, the viability score in test [3] is 0.134 (inactive).
With `Cc1cc(OCC(=O)NC2CC(C)(C)NC(C)(C)C2)ccc1Br`, the NF-kB reporter in test [1] (setting [4]) was 0.843 ± 0.1; in test [1] (agonist: LPS 0.1 ug/mL), 1.03 ± 0.079; in test [1] (agonist: MPLA […]), 1.05 ± 0.043. Moreover, the values for the IRF reporter in test [2] (agonist: 3'3'-cGAMP 10 ug/mL), in test [2] (agonist: LPS 0.1 ug/mL) and in test [2] (agonist: MPLA […]) were 0.952 ± 0.041, 1.1 ± 0.079 and 1.55 ± 0.19, respectively. Moreover, in test [3], the viability score was 0.976 (active).
Regarding `O=C(NCC#CCN1CCc2ccccc2C1)c1cccc(Br)c1`, the NF-kB reporter in test [1] (setting [4]) amounted to 0.87 ± 0.043; in test [1] (agonist: LPS 0.1 ug/mL) it was 1.12 ± 0.095; in test [1] (agonist: MPLA […]), 0.94 ± 0.057. The IRF reporter in test [2] (agonist: 3'3'-cGAMP 10 ug/mL) is 1.01 ± 0.057; in test [2] (agonist: LPS 0.1 ug/mL), 1.14 ± 0.069; in test [2] (agonist: MPLA […]), 1.26 ± 0.12. The viability score in test [3] is 1.01 (active).
For `Cc1n[nH]c(C)c1S(=O)(=O)N1CCCN(C(=O)Cc2ccccc2Cl)CC1`, the figures for the NF-kB reporter in test [1] (setting [4]), in test [1] (agonist: LPS 0.1 ug/mL) and in test [1] (agonist: MPLA […]) were 1.03 ± 0.051, 1.14 ± 0.11 and 1 ± 0.18, respectively. Moreover, the IRF reporter was determined as 1.05 ± 0.053 in test [2] (agonist: 3'3'-cGAMP 10 ug/mL), 1.21 ± 0.074 in test [2] (agonist: LPS 0.1 ug/mL) and 1.26 ± 0.11 in test [2] (agonist: MPLA […]). In test [3], the viability score was 0.979 (active).
